# The list is not random: actives were taken first. Their share in the collection is about 5.3%.
# HCV inhibitor: inhibitors of hepatitis C virus infection; Potency, µM (highest dose often 41.8 µM), for the others: at the top dose activity change, negative = inhibition, usual class: inhibitors; 340,000 tested, 3.4% active; Huh7.5.1 HCVcc-Cre infection, luciferase reporter, 44 h; active means well fitted inhibition curve with a large enough effect; inconclusive means small, poorly fitted or top-dose-only effect, or another doubt; inactive means no such curve, though single readings can be large or run the other way
#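 1,000 cells/well; 4 h culture; + compound; + HCVcc-Cre (~0.5 moi); 44 h; luciferase substrate, RT 15 min; read 15 sec.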
# VACV Venus inh: vaccinia inhibition (Venus reporter). 330,000 tested, 0.46% active. Potency, µM (top dose mostly 36.5 µM), inactives show at the highest dose activity change, negative = inhibition, hits mostly inhibitors. Vaccinia virus Venus reporter expression, fluorescence; calls by dose curve; tested in A549 cells; further: nearly all actives have a fitted effect of over 30% in size
# FMDV antiviral: blocks foot and mouth disease virus. FMDV antiviral cell-based qHTS. Potency, µM (top dose mostly 57.9 µM), without a hit: at the highest dose activity change, negative = inhibition, usual class: inhibitors. 410,000 tested, 1.2% active; calls by dose curve; tested in HEK293T cells; further: read-out not given here; nearly all actives have a fitted effect of over 45% in size
# Marburg entry inh: blocks Marburg virus binding to or entry into cells. Marburg virus pseudotyped entry inhibition, cell reporter. Potency, µM (series often up to 37.8 µM), for the others: at the top dose activity change, negative = inhibition, most hits filed as inhibitors. 300,000 tested, 1.8% active. AID 540276; calls by dose curve; tested in HEK293 cells
# Lassa entry inh: inhibitors of Lassa virus binding or cell entry. Lassa virus pseudotype entry inhibition, cell reporter. Potency, µM (highest dose often 37.9 µM), for inactives: top-dose activity change, negative = inhibition, most hits filed as inhibitors. 300,000 tested, 1.2% active. AID 540256; calls by dose curve; tested in HEK293 cells; further: nearly all actives have a fitted effect of over 50% in size
# VACV mCherry inh: vaccinia inhibition (mCherry reporter) | Vaccinia virus mCherry reporter infection, fluorescence | 310,000 tested, 0.63% active | AID 720579 | Potency, µM (doses to about 36.5 µM), inactives show top-dose activity change, negative = inhibition, hits mostly inhibitors; calls by dose curve; tested in A549 cells; further: nearly all actives have a fitted effect of over 35% in size
# * hit, by the source's call; i = inactive; ? = inconclusive; / = no result shown; [ ] = dose if it differs, or a comment. On the % scale 0 is the no-effect control and ±100 the full control effect; potency means the concentration at half of the fitted maximal effect.
SMILES,HCV inhibitor,VACV Venus inh,FMDV antiviral,Marburg entry inh,Lassa entry inh,VACV mCherry inh
O=C(Nc1nc(-c2ccc(Cl)cc2Cl)cs1)c1ccc(OCC2CCCO2)cc1 (stereo not given),8.91µM*,3.9%,?,?,?,i
CCN(CC)CCNC(=O)c1ccc(NC(=O)Cc2ccccc2F)cc1,-9.7%,-11.1%,6.3%,?,1.4%,-19.5%
O=c1[nH]ccc2c(S(=O)(=O)N3CCCNCC3)cccc12,/,/,-22.3%,/,/,/
CCC1CN(CCNC(=O)c2ccc(N3CCOCC3)cc2)Cc2cc(OC)ccc2O1 (stereo not given),/,-10.7%,-4.9%,/,/,-19.2%
Fc1ccc(Nc2ncnc3sc4c(c23)CCC4)cc1,3.16µM*,/,-23.6%,1.8%,/,/
CC(=O)c1c(C)[nH]c(C(=O)OCC(=O)Nc2cccc(S(=O)(=O)N(C)C)c2)c1C,6.31µM*,-12.4%,-14.1%,0.1%[46.1 µM],-5.7%[46.1 µM],i
CCN(CC)CCCOC(=O)C(c1ccccc1)c1ccccc1,0.562µM*,-8.0%,-19.6%,/,/,-6.0%
CCOC(=O)c1ccccc1NC(=O)Cc1c(C(=O)O)n(C)c2ccccc12,6.2%,-0.7%,-9.4%,1.0%[46.1 µM],-2.2%[46.1 µM],i
CCN(CC)S(=O)(=O)c1ccc(N2CCOCC2)c(NC(=O)CC(C)(C)C)c1,-1.7%,/,-17.0%,/,/,/
Cc1ccn2cc(-c3ccc(NS(=O)(=O)c4ccccc4)cc3)nc2c1,11.2µM*,-23.4%,11.3%,?,10.2%,-25.1%
O=C(Nc1ccc2c(c1)CCCN2C(=O)c1cccs1)c1cccc(F)c1,?,-23.1%,3.4%,?,?,-3.5%
Cc1cccc2c(SCC(N)=O)nc(-c3ccccc3)nc12,7.08µM*,/,-1.9%,/,/,/
Cc1cccc(/C=C/c2onc(C)c2S(=O)(=O)N2CCC(C(=O)N3CCCCC3)CC2)c1,10µM*,-14.3%,-24.1%,/,?,-29.2%
O[C@@H](c1cc(C(F)(F)F)nc2c(C(F)(F)F)cccc12)[C@H]1CCCCN1,8.91µM*,?,-25.0%,/,/,?
COc1ccccc1CCC(=O)Nc1ccc(OC)c(S(=O)(=O)N2CCOCC2)c1,-2.7%,-7.9%,7.4%,?,8.1%,-5.7%
CCCCC(CC)CNC(=O)c1ccc2c(=O)n(CCOC)c(=O)[nH]c2c1 (stereo not given),/,12.3%,?,2.82µM*,?,1.5%
CCOC(=O)CSc1nc2c(sc(=S)n2-c2ccccc2OC)c(=O)n1Cc1ccco1,2.82µM*,/,-27.9%,-4.2%,5.3%,/
CC(C)NC(=O)C1CCN(C(=O)c2cc3sccc3n2Cc2ccc(Cl)cc2)CC1,/,-23.5%,15.8µM*,?,/,-6.5%
COc1cccc(NC(=O)/C=C/c2ccco2)c1,-9.4%,1.0%,38.2%,?,-18.8%,i
CCCC[C@@H](C)C[C@@H](C)C(=O)N(C)[C@@H](CC(C)C)C(=O)N[C@H](C(=O)N(C)[C@H](C(=O)N1C[C@@H](O)C[C@H]1C(=O)N1C(=O)C=C[C@@H]1C)C(C)C)C(C)OC(C)=O (stereo not given in full),3.98µM*,10µM*,?,/,/,?
O=[N+]([O-])c1ccc(N2CCCCC2)cn1,11.3%,/,34.6%,/,/,/
CC(C)c1c(C(=O)N(C)Cc2cccc3ncccc23)cnn1-c1nccc(-c2ccccc2F)n1,/,?,12.6µM*,/,/,?
C=CCN1C(=O)c2ccc(C(=O)OCC(=O)Nc3ccc(S(N)(=O)=O)cc3)cc2C1=O,?,8.7%,-16.7%,1.8%[46.1 µM],?,-9.5%
Clc1ccc(CCNc2ncnc3nc[nH]c23)cc1,10µM*,?,?,?,-2.9%,?
Cn1ncc2c(N3CCN(c4ccc(Cl)c(Cl)c4)CC3)ncnc21,?,-16.1%,11.2µM*,18.0%[46.1 µM],2.7%,-26.6%
SMILES,HCV inhibitor,VACV Venus inh,FMDV antiviral,Marburg entry inh,Lassa entry inh,VACV mCherry inh
CCC(=O)Nc1nc(C)c(-c2csc(Nc3cccc(C(=O)O)c3)n2)s1,4.7%,6.7%,23.6%,?,13.8%,i
COCCCN1C(=O)C(CC(=O)NCC2CCCCC2)CC(C(=O)N(C)C)=C1C (stereo not given),/,-9.3%,0.0%,/,/,i
COc1ccc(S(=O)(=O)N2CCCCCC2)cc1C(=O)N(C)CCOc1ccc(Cl)cc1,?,-8.1%,?,?,17.8µM*,-7.2%
O=C(Nc1ccc(Nc2ccccc2)cc1)c1ccc(Cl)c([N+](=O)[O-])c1,0.5%,/,-20.4%,/,/,/
CCOc1ccc2[nH]c3c(N4CCN(c5ccccn5)CC4)ncnc3c2c1,1µM*,/,?,?,?,/
CC(=O)[C@@]12C3[C@@H](CCN3C(=O)N[C@H]1c1ccccc1)[C@H]2c1ccccc1 (stereo not given in full),/,/,/,20.6%[14.2 µM],/,/
Cc1nc2c(-c3ccc(F)cc3)cnn2c(N)c1-c1ccccc1,14.1µM*,/,15.8µM*,/,/,/
CC(C)COC(=O)N(C)c1ccc(C(O)(C(F)(F)F)C(F)(F)F)cc1,?,?,?,5.0%,3.55µM*,/
O=Cc1ccc2[nH]ccc2c1,/,-5.3%,/,/,/,-15.2%
COC(=O)C1=C(C)NC2=C(C(=O)c3ccccc32)C1c1cccc(OC)c1 (stereo not given),?,/,-12.5%,/,/,/
COC(=O)C(C(C)=O)[C@@H](NC(=O)OC(C)(C)C)c1ccccc1 (stereo not given in full),/,/,/,-7.0%[14.2 µM],/,/
C[C@]12CC[C@H](O)C[C@H]1CC[C@@H]1[C@@H]2C[C@@H](O)[C@]2(C)[C@@H](C3=CC(=O)OC3)CC[C@]12O,0.562µM*,1.12µM*,?,/,/,1.12µM*
O=C(OCCN1C(=O)c2cccc3c(N4CCOCC4)ccc(c23)C1=O)c1ccccc1Cl,?,-11.0%,?,7.08µM*,?,i
NS(=O)(=O)c1ccc(NC(=S)Nc2ccc(S(=O)(=O)N3CCCC3)cc2)cc1,9.3%,-4.0%,35.8%,1.0%[46.1 µM],-9.3%[46.1 µM],-12.6%
CC(=O)N(Cc1ccc2c(c1)OCO2)Cc1cc2ccc(C)cc2nc1-c1cccc(C)c1,/,27.1%,-2.9%,/,/,-11.6%
O=C(/C=C/c1cccc(Cl)c1)NCc1cccs1,-20.5%,/,71.5%,4.1%,?,/
COc1ccc(C(NC(C)=O)c2ccc3cccnc3c2O)c(OC)c1 (stereo not given),5.01µM*,?,0.0%,?,6.31µM*,/
O=C(NCc1ccco1)c1ccc(COc2cccc3ccccc23)cc1,?,-22.1%,-12.3%,8.3%,-19.5%,-21.3%
CN(C)CCCNc1ncnc2sc(-c3ccccc3)cc12,?,/,-13.6%,/,/,/
O=[N+]([O-])c1ccc(N2CCN(c3cccc(Cl)c3)CC2)cn1,-15.1%,-19.8%,-22.4%,8.91µM*,?,?
CCOC(=O)c1c(-c2ccccc2)oc2ccc(O)c(CN3CCCC3)c12,-23.8%,/,-21.6%,23.1µM*,?,/
O=C(NCc1ccccc1)C1(C(F)(F)F)C/C(=C\CCO)CCCO1 (stereo not given),14.6%,-0.8%,-4.7%,/,/,i
